Results as given in PubChem BioAssay (NCI).
About 79,000 compounds went through this panel and 15% of them were active in at least one assay; those are over-represented in the sample as a whole. A number with no mark means an inactive call. Activity calls are given as the source filed them. Cut-off read from the data, not from the text of the source: active = growth inhibition above about 70%; inactive = the rest.

Key:
[1] = NCI Yeast Anticancer Drug Screen. Data for the rad52 strain (AID 147);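 note: 0% = growth of vehicle-treated control cultures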; settings: S. cerevisiae rad52 mutant growth inhibition, active compounds read high
In short: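 DNA repair-defective yeast; compound exposure; growth scored against vehicle controls.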

[2] = NCI Yeast Anticancer Drug Screen. Data for the wt1 strain (AID 149);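 note: 0% = growth of vehicle-treated wt1 cultures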; settings: S. cerevisiae wt1 strain (SPY 50644) growth inhibition, active compounds read high
In short: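 Yeast wt1 strain exposed to compounds; growth inhibition measured relative to vehicle-treated controls.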

[3] = NCI Yeast Anticancer Drug Screen. Data for the rad50EPP+ strain (AID 151);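 note: 0% = growth of vehicle-treated control cultures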; settings: S. cerevisiae rad50 mutant strain, active compounds read high
In short: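 rad50EPP+ yeast treated with test compounds. Readout: growth vs vehicle control.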

[4] = NCI Yeast Anticancer Drug Screen. Data for the mgt1 strain (AID 153); settings: S. cerevisiae mgt1 mutant growth inhibition, active compounds read high
In short: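 Growth inhibition relative to vehicle controls was scored for the mgt1 yeast strain after compound exposure.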

[5] = NCI Yeast Anticancer Drug Screen. Data for the rad50 strain (AID 155);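 note: 0% = growth of vehicle-only cultures of the same strain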; settings: S. cerevisiae rad50 strain growth inhibition, active compounds read high
In short: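 Yeast carrying a defined DNA repair defect were exposed to test compounds, and growth was compared with vehicle-treated controls to give percent inhibition.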

[6] = NCI Yeast Anticancer Drug Screen. Data for the mec2-1 strain (AID 157); settings: S. cerevisiae mec2-1 strain, active compounds read high
In short: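 Growth inhibition is read against vehicle-treated controls after compound exposure of the mec2-1 yeast strain, which is defective in DNA damage repair or cell cycle control.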

[7] = NCI Yeast Anticancer Drug Screen. Data for the rad14 strain (AID 159);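 note: 0% = growth of vehicle-treated control cultures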; settings: S. cerevisiae rad14 strain growth inhibition, active compounds read high
In short: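 Yeast cells carrying a defined DNA-repair defect were exposed to compounds, and growth inhibition was calculated relative to vehicle-treated control cultures.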

[8] = NCI Yeast Anticancer Drug Screen. Data for the sgs1 mgt1 strain (AID 161);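 note: 0% = growth of cultures given vehicle only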; settings: S. cerevisiae sgs1 mgt1 strain, active compounds read high
In short: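 This yeast growth screen uses a strain with defined DNA-repair lesions; compound-treated growth is compared with vehicle-treated growth.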

[9] = NCI Yeast Anticancer Drug Screen. Data for the CLN2oe strain (AID 163);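 note: 0% = growth of vehicle-only control cultures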; settings: S. cerevisiae CLN2oe strain, active compounds read high
In short: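 Compound-treated yeast; growth vs vehicle ctrl = % inhibition. Genetically altered strain (cell-cycle control).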

[10] = NCI Yeast Anticancer Drug Screen. Data for the cln2 rad14 strain (AID 165);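 note: 0% = growth equal to vehicle treated cultures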; settings: S. cerevisiae cln2 rad14 strain, active compounds read high
In short: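 Growth inhibition, relative to vehicle-treated controls, is the read-out. The test organism is a yeast strain with defined genetic alterations, cln2 rad14.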

[11] = NCI Yeast Anticancer Drug Screen. Data for the bub3 strain (AID 167); settings: S. cerevisiae bub3 mutant strain, active compounds read high
In short: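 Compounds were applied to a genetically altered yeast strain carrying a cell-cycle control defect. Growth inhibition was scored against vehicle-treated controls.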

[12] = NCI Yeast Anticancer Drug Screen. Data for the wt2 strain (AID 169);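 note: 0% = growth of vehicle-treated yeast cultures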; settings: S. cerevisiae wt2 strain growth inhibition, active compounds read high
In short: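 Compound exposure of yeast; growth compared with vehicle controls; inhibition reported.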

[13] = NCI Yeast Anticancer Drug Screen. Data for the sgs1 strain (AID 173);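 note: 0% = growth of vehicle-only control cultures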; settings: S. cerevisiae sgs1 mutant, active compounds read high
In short: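 Compounds applied to genetically altered yeast; growth compared with vehicle-treated cultures to give % inhibition.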

[14] = NCI Yeast Anticancer Drug Screen. Data for the mlh1 rad18 strain (AID 175); settings: S. cerevisiae mlh1 rad18 strain growth inhibition, active compounds read high
In short: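 Cells of a genetically altered yeast strain, deficient in DNA damage repair, were treated with compound. Their growth was then compared with that of vehicle-treated cultures to give inhibition.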

[15] = NCI Yeast Anticancer Drug Screen. Data for the rad18 strain (AID 177); settings: S. cerevisiae rad18 mutant growth inhibition, active compounds read high
In short: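 Compounds are applied to a repair-deficient yeast strain, and growth is compared with that of vehicle-treated cultures to give percent inhibition.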

[16] = at 5.0 µM (retest, dose inferred, filed as 0.5)
[17] = at 50.0 µM (retest, dose inferred, filed as 5.0)

Question: With `COc1ccccc1C(=O)OCC1CCCN2CCCCC12` (stereo not drawn) as the molecule, how does the growth inhibition ([1]; at 1.2 µM) read?
Answer: Its growth inhibition is 22%.

Question: What about the growth inhibition ([1]; at 3.7 µM) of the same molecule?
Answer: Its growth inhibition is 8%.

Question: What about the growth inhibition ([1]; at 11.0 µM) of the same molecule?
Answer: Its growth inhibition is 57%.

Question: And the growth inhibition ([1]; at 33.0 µM)?
Answer: Its growth inhibition is 76% (active).

Question: What about the growth inhibition ([1]; at 100.0 µM) of the same molecule?
Answer: The growth inhibition was 97% (active).

Question: What about the growth inhibition ([2]; at 1.2 µM) of the same molecule?
Answer: The growth inhibition was 0%.

Question: And the growth inhibition ([2]; at 3.7 µM)?
Answer: The growth inhibition was -7%.

Question: And the growth inhibition ([2]; at 11.0 µM)?
Answer: Its growth inhibition is 7%.

Question: What about the growth inhibition ([2]; at 33.0 µM) of the same molecule?
Answer: The growth inhibition was 76% (active).

Question: What about the growth inhibition ([2]; at 100.0 µM) of the same molecule?
Answer: Its growth inhibition is 98% (active).

Question: What about the growth inhibition ([3]; at 1.2 µM) of the same molecule?
Answer: The growth inhibition was 4%.

Question: What about the growth inhibition ([3]; at 3.7 µM) of the same molecule?
Answer: Its growth inhibition is -3%.

Question: What about the growth inhibition ([3]; at 11.0 µM) of the same molecule?
Answer: Its growth inhibition is 80% (active).

Question: And the growth inhibition ([3]; at 33.0 µM)?
Answer: The growth inhibition was 97% (active).

Question: And the growth inhibition ([3]; at 100.0 µM)?
Answer: The growth inhibition was 98% (active).

Question: What about the growth inhibition ([4]; at 1.2 µM) of the same molecule?
Answer: Its growth inhibition is 23%.

Question: And the growth inhibition ([4]; at 3.7 µM)?
Answer: Its growth inhibition is 15%.

Question: And the growth inhibition ([4]; at 11.0 µM)?
Answer: The growth inhibition was 73% (active).

Question: What about the growth inhibition ([4]; at 33.0 µM) of the same molecule?
Answer: The growth inhibition was 91% (active).

Question: And the growth inhibition ([4]; at 100.0 µM)?
Answer: Its growth inhibition is 98% (active).

Question: And the growth inhibition ([5]; at 1.2 µM)?
Answer: The growth inhibition was 8%.

Question: And the growth inhibition ([5]; at 3.7 µM)?
Answer: Its growth inhibition is 8%.

Question: What about the growth inhibition [5, 16] of the same molecule?
Answer: Its growth inhibition is 21%.

Question: And the growth inhibition ([5]; at 11.0 µM)?
Answer: The growth inhibition was 68%.

Question: What about the growth inhibition ([5]; at 33.0 µM) of the same molecule?
Answer: Its growth inhibition is 97% (active).

Question: What about the growth inhibition [5, 17] of the same molecule?
Answer: The growth inhibition was 99% (active).

Question: And the growth inhibition ([5]; at 50.0 µM)?
Answer: The growth inhibition was 90.7% (active).

Question: What about the growth inhibition ([5]; at 100.0 µM) of the same molecule?
Answer: The growth inhibition was 97% (active).

Question: What about the growth inhibition ([6]; at 1.2 µM) of the same molecule?
Answer: The growth inhibition was 0%.

Question: What about the growth inhibition ([6]; at 3.7 µM) of the same molecule?
Answer: Its growth inhibition is -6%.

Question: What about the growth inhibition [6, 16] of the same molecule?
Answer: Its growth inhibition is 53%.

Question: What about the growth inhibition ([6]; at 11.0 µM) of the same molecule?
Answer: Its growth inhibition is 0%.

Question: And the growth inhibition ([6]; at 33.0 µM)?
Answer: The growth inhibition was 56%.

Question: And the growth inhibition [6, 17]?
Answer: The growth inhibition was 99% (active).

Question: What about the growth inhibition ([6]; at 50.0 µM) of the same molecule?
Answer: The growth inhibition was 93% (active).

Question: And the growth inhibition ([6]; at 100.0 µM)?
Answer: Its growth inhibition is 98% (active).

Question: And the growth inhibition ([7]; at 1.2 µM)?
Answer: Its growth inhibition is 10%.

Question: And the growth inhibition ([7]; at 3.7 µM)?
Answer: Its growth inhibition is 17%.

Question: What about the growth inhibition ([7]; at 11.0 µM) of the same molecule?
Answer: Its growth inhibition is 77% (active).

Question: And the growth inhibition ([7]; at 33.0 µM)?
Answer: Its growth inhibition is 98% (active).

Question: What about the growth inhibition ([7]; at 100.0 µM) of the same molecule?
Answer: The growth inhibition was 99% (active).

Question: And the growth inhibition [8, 16]?
Answer: Its growth inhibition is -17%.

Question: What about the growth inhibition [8, 17] of the same molecule?
Answer: The growth inhibition was 40%.

Question: What about the growth inhibition ([8]; at 50.0 µM) of the same molecule?
Answer: Its growth inhibition is 91.6% (active).

Question: And the growth inhibition ([9]; at 1.2 µM)?
Answer: The growth inhibition was 8%.

Question: What about the growth inhibition ([9]; at 3.7 µM) of the same molecule?
Answer: Its growth inhibition is -1%.

Question: And the growth inhibition ([9]; at 11.0 µM)?
Answer: The growth inhibition was -12%.

Question: And the growth inhibition ([9]; at 33.0 µM)?
Answer: Its growth inhibition is 63%.

Question: And the growth inhibition ([9]; at 100.0 µM)?
Answer: Its growth inhibition is 95% (active).

Question: And the growth inhibition [10, 16]?
Answer: The growth inhibition was -9%.

Question: And the growth inhibition [10, 17]?
Answer: Its growth inhibition is 8%.

Question: What about the growth inhibition ([10]; at 50.0 µM) of the same molecule?
Answer: Its growth inhibition is 90.9% (active).

Question: And the growth inhibition ([11]; at 1.2 µM)?
Answer: Its growth inhibition is -9%.

Question: What about the growth inhibition ([11]; at 3.7 µM) of the same molecule?
Answer: Its growth inhibition is -20%.

Question: What about the growth inhibition [11, 16] of the same molecule?
Answer: Its growth inhibition is 7%.

Question: And the growth inhibition ([11]; at 11.0 µM)?
Answer: Its growth inhibition is 31%.

Question: And the growth inhibition ([11]; at 33.0 µM)?
Answer: Its growth inhibition is 97% (active).

Question: And the growth inhibition [11, 17]?
Answer: The growth inhibition was 91% (active).

Question: What about the growth inhibition ([11]; at 50.0 µM) of the same molecule?
Answer: The growth inhibition was 90.8% (active).

Question: What about the growth inhibition ([11]; at 100.0 µM) of the same molecule?
Answer: The growth inhibition was 97% (active).

Question: And the growth inhibition ([12]; at 1.2 µM)?
Answer: Its growth inhibition is -18%.

Question: And the growth inhibition ([12]; at 3.7 µM)?
Answer: Its growth inhibition is -5%.

Question: And the growth inhibition ([12]; at 11.0 µM)?
Answer: Its growth inhibition is 94% (active).

Question: What about the growth inhibition ([12]; at 33.0 µM) of the same molecule?
Answer: Its growth inhibition is 96% (active).

Question: What about the growth inhibition ([12]; at 100.0 µM) of the same molecule?
Answer: The growth inhibition was 98% (active).

Question: What about the growth inhibition ([13]; at 1.2 µM) of the same molecule?
Answer: The growth inhibition was 10%.

Question: And the growth inhibition ([13]; at 3.7 µM)?
Answer: The growth inhibition was -15%.

Question: And the growth inhibition ([13]; at 11.0 µM)?
Answer: The growth inhibition was 62%.

Question: What about the growth inhibition ([13]; at 33.0 µM) of the same molecule?
Answer: Its growth inhibition is 63%.

Question: What about the growth inhibition ([13]; at 100.0 µM) of the same molecule?
Answer: The growth inhibition was 98% (active).

Question: What about the growth inhibition [14, 16] of the same molecule?
Answer: The growth inhibition was 60%.

Question: What about the growth inhibition [14, 17] of the same molecule?
Answer: Its growth inhibition is 99% (active).

Question: And the growth inhibition ([14]; at 50.0 µM)?
Answer: The growth inhibition was 90.3% (active).

Question: What about the growth inhibition ([15]; at 1.2 µM) of the same molecule?
Answer: The growth inhibition was -5%.

Question: And the growth inhibition ([15]; at 3.7 µM)?
Answer: The growth inhibition was -21%.

Question: What about the growth inhibition ([15]; at 11.0 µM) of the same molecule?
Answer: The growth inhibition was 35%.

Question: And the growth inhibition ([15]; at 33.0 µM)?
Answer: Its growth inhibition is 95% (active).

Question: And the growth inhibition ([15]; at 100.0 µM)?
Answer: Its growth inhibition is 97% (active).
